Where “and” joins values, the source holds several entries; their conditions need not be identical. Equal values may be shown once. The whole screen tested about 5,500 compounds, of which about 2,000 (36%) were called active. Another 18% or so got no clear call; they are omitted. No stated cut-off is given here; in the data, active means normalized growth mostly below about 0.91 (no sharp cut-off); inconclusive means no clear call, values can overlap the other calls; inactive means mostly above about 0.92. This is one part of the list.
Assay: chemical genetic growth profiling, strain panel (AID 1159580);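 further: tested at 20 µM; growth read once vehicle control cultures reached saturation at 30 °C; 1 = growth at the plate median or of vehicle wells; lower values mean less growth of the strain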
Conditions: S. cerevisiae deletion strains, growth OD

Measured: normalized growth

Cc1cc(O)cc(O)c1C(=O)O
inactive: locus YAL021C, strain ccr4, hits give low values 0.972 | locus YAL026C, strain drs2, hits give low values 1.05 | locus YAL030W, strain snc1, hits give low values 1.02 | locus YBL061C, strain skt5, hits give low values 1.02 | locus YBR009C, strain hhf1, hits give low values 1.01 | locus YBR021W, strain FUR4, hits give low values 1.02 | locus YBR023C, strain chs3, hits give low values 1.02 | locus YBR171W, strain sec66, hits give low values 1.02 | locus YBR229C, strain ROT2, hits give low values 1.02 | locus YBR231C, strain swc5, hits give low values 1 | locus YBR279W, strain paf1, hits give low values 1.02 | locus YCL011C, strain gbp2, hits give low values 1.01 | locus YCL016C, strain dcc1, hits give low values 0.984 | locus YCL029C, strain bik1, hits give low values 1 | locus YCL061C, strain MRC1, hits give low values 1.03 | locus YCL069W, strain vba3, hits give low values 1.01 | locus YCR088W, strain abp1, hits give low values 1.02 | locus YDL005C, strain med2, hits give low values 1.03 | locus YDL035C, strain GPR1, hits give low values 1.04 | locus YDL040C, strain nat1, hits give low values 1.02 | locus YDL074C, strain BRE1, hits give low values 1.03 | locus YDL101C, strain DUN1, hits give low values 1 | locus YDL134C, strain PPH21, hits give low values 1.04 | locus YDL185W, strain tfp1, hits give low values 0.988 | locus YDL192W, strain arf1, hits give low values 1.04 | locus YDR001C, strain nth1, hits give low values 1.02 | locus YDR069C, strain doa4, hits give low values 1.03 | locus YDR101C, strain arx1, hits give low values 1.04 | locus YDR137W, strain rgp1, hits give low values 1.03 | locus YDR159W, strain sac3, hits give low values 1.06 | locus YDR162C, strain NBP2, hits give low values 1.01 | locus YDR195W, strain ref2 0.986 | locus YDR297W, strain sur2, hits give low values 1.02 | locus YDR318W, strain mcm21, hits give low values 1.01 | locus YDR334W, strain swr1, hits give low values 1.02 | locus YDR335W, strain msn5, hits give low values 1.02 | locus YDR388W, hits give low values 1 | locus YDR392W, strain spt3, hits give low values 0.897 | locus YDR502C, strain sam2, hits give low values 0.997 | locus YEL003W, strain gim4, hits give low values 1.01 | locus YEL037C, strain rad23, hits give low values 1.01 | locus YEL061C, strain CIN8 (second series), hits give low values 1.01 | locus YEL061C, strain CIN8, hits give low values 1.01 | locus YER015W, strain faa2, hits give low values 1.01 | locus YER016W, strain bim1, hits give low values 1.02 | locus YER110C, hits give low values 0.982 | locus YER111C, strain swi4, hits give low values 1.01 | locus YER155C, strain BEM2 (second series), hits give low values 1.02 | locus YER155C, strain BEM2, hits give low values 1 | locus YER167W, strain BCK2, hits give low values 1.01 | locus YFR010W, strain ubp6, hits give low values 1.02 | locus YGL078C, strain dbp3, hits give low values 0.964 | locus YGL086W, strain mad1, hits give low values 1.01 | locus YGL167C, strain pmr1, hits give low values 1.02 | locus YGL173C, strain kem1, hits give low values 1.04 | locus YGL227W, strain vid30, hits give low values 1.01 | locus YGL240W, strain doc1, hits give low values 1.02 | locus YGL248W, strain PDE1, hits give low values 1.03 | locus YGL253W, strain hxk2, hits give low values 1.05 | locus YGR078C, strain PAC10, hits give low values 1.03 | locus YGR135W, strain pre9, hits give low values 0.96 | locus YGR252W, strain gcn5, hits give low values 1.06 | locus YHR013C, strain ard1, hits give low values 1.02 | locus YHR027C, strain rpn1, hits give low values 1.01 | locus YHR030C, strain SLT2, hits give low values 1.1 | locus YHR079C, strain IRE1 (second series), hits give low values 1 | locus YHR079C, strain IRE1, hits give low values 1.08 | locus YHR094C, strain hxt1, hits give low values 1.01 | locus YHR129C, strain ARP1, hits give low values 1.02 | locus YHR142W, strain chs7, hits give low values 1.01 | locus YHR200W, strain rpn10, hits give low values 1 | locus YIL066C, strain RNR3, hits give low values 1.03 | locus YIL073C, strain SPO22, hits give low values 1 | locus YIL125W, strain kgd1, hits give low values 0.993 | locus YIR030C, strain dcg1, hits give low values 1.01 | locus YJL092W, strain hpr5, hits give low values 1.02 | locus YJL095W, strain BCK1 (second series), hits give low values 1.02 | locus YJL095W, strain BCK1, hits give low values 1.04 and 1.07 | locus YJL115W, strain asf1, hits give low values 1.02 | locus YJL129C, strain trk1, hits give low values 1.03 | locus YJL134W, strain LCB3, hits give low values 1.01 | locus YJL154C, strain vps35, hits give low values 1.01 | locus YJL164C, strain tpk1, hits give low values 0.997 | locus YJL166W, strain qcr8, hits give low values 1.03 | locus YJL168C, strain set2, hits give low values 1.02 | locus YJL187C, strain SWE1 (second series), hits give low values 1.01 | locus YJL187C, strain SWE1, hits give low values 1.02

Reference: PubChem BioAssay AID1159580 (chemical genetic matrix, 2015)
